Screening results as filed in PubChem.
Pf growth 48h – inhibits P. falciparum growth in the first generation, 48 h; P. falciparum luciferase growth in erythrocytes, 48 h; Potency, µM (series often up to 28.7 µM), inactives show at the highest dose activity change, negative = inhibition, hits mostly inhibitors; 310,000 tested, 5.9% active; note: potency is the fitted concentration of half-maximal effect; % is set by controls: 0 for no effect and ±100 for the full control effect
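Luciferase-expressing parasites in RBCs, 2% Hct / 0.1% parasitemia final; RPMI 1640 + 0.5% Albumax; 37 C, 5% CO2, one generation; luminescence read-out, lower signal = inhibition.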
Cycloheximide cs – affects cycloheximide protein synthesis inhibition readout, counter-screen. cell reporter, cycloheximide protein synthesis inhibition counterscreen. max response, %. 300,000 tested, 12% active. AID 2314; in the data active = max response mostly above about 13%, no sharp cut-off; inactive = mostly below about 14%; note: read at 38.3 µM for the half of the compounds with a filed dose; 0% is about no effect
HCMV inh – human cytomegalovirus inhibition. AID 1259415. 410,000 tested, 4.5% active. HFF cells, HCMV-luciferase reporter, 72 h; stronger effect = lower value. activity change, negative = inhibition, % at 57.5 µM; in the data active = activity change below about -60%; inconclusive = no clear call, values can overlap the other calls; inactive = above about -39%; note: % is set by controls: 0 for no effect and ±100 for the full control effect
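After 16 h attachment at 37C, HFF cells received test compound and HCMV-luciferase (1 PFU/cell); reporter luminescence read 72 h later, data normalized against buffer-only and known inhibitor Salinomycin.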
Pf growth 96h – inhibits malaria parasite growth, 96 h; 320,000 tested, 6.9% active; P. falciparum luciferase reporter growth, 96 h; Potency, µM (doses to about 28.7 µM), without a hit: at the highest dose activity change, negative = inhibition, hits mostly inhibitors; AID 504834; note: potency is the fitted concentration of half-maximal effect; % is set by controls: 0 for no effect and ±100 for the full control effect
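Luminescence readout: decreased luciferase signal marks inhibited growth of reporter-expressing P. falciparum in infected red cells (2% hematocrit, 0.05% parasitemia final), exposed to compound two generations (96 h, 37 C, 5% CO2).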
HCV inhibitor – inhibitors of hepatitis C virus infection; AID 651820; Potency, µM (titrated, usually from 41.8 µM), for inactives: at the highest dose activity change, negative = inhibition, most hits filed as inhibitors; Huh7.5.1 HCVcc-Cre infection, luciferase reporter, 44 h; 340,000 tested, 3.4% active; note: potency is the fitted concentration of half-maximal effect; % is set by controls: 0 for no effect and ±100 for the full control effect
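Whole-lifecycle infectious HCVcc-Cre system; cells 1,000/well, compound then virus (~0.5 moi) added 4 h after plating, 44 h culture. Luciferase read 15 sec following 15 min substrate incubation, room temp.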
Shiga inhibitor – Shiga toxin inhibition; Vero cells, Shiga toxin protein synthesis inhibition reporter; inhibition, % at 38.7 µM; 290,000 tested, 9.2% active; in the data active = inhibition mostly above about 28%, no sharp cut-off; inactive = mostly below about 43%; note: 0% is about no effect
* hit, by the source's call; u = inconclusive; x = not tested or not shown; + = active, no number; [ ] = another dose, or the depositor's remark. This is a sample that favours compounds with a hit; in the whole collection about 21% have one here. Unless noted, calls come from the whole dose curve; as a rule, active = well fitted inhibition curve with a large enough effect; inconclusive = small, poorly fitted or top-dose-only effect, or another doubt; inactive = no such curve, though single readings can be large or run the other way.

SMILES | Pf growth 48h | Cycloheximide cs | HCMV inh | Pf growth 96h | HCV inhibitor | Shiga inhibitor
COc1ccc(CN2CCC(CO)(CCOc3ccccc3)CC2)cc1C | 10µM* | 7 | -22 | 4% | -9% | -3
COc1ccc(OC)c(C2CC(=O)N3CN(c4cccc(Cl)c4)CSC3=C2C#N)c1 (stereo not given) | x | 1 | 28 | 7.4µM* | 10% | 4
Cc1cc(C(=O)C(C)Sc2cccc[n+]2[O-])c(C)n1-c1ccc(Cl)cc1 (stereo not given) | -5% | 10* | -26 | 12µM* | 4.5µM* | 10
CN(C)S(=O)(=O)c1ccc(N2CCCC2)c(C(=O)NC2CCCCC2)c1 | u | x | -10 | u | 0% | x
COc1ccc(NC(=O)c2cc(S(=O)(=O)N(C)C)ccc2N2CCCC2)cc1Cl | 0% | -2 | -4 | -15% | 3% | 26
CSc1ncccc1C(=O)NC1CCCc2c1cnn2-c1ccc(C)c(C)c1 (stereo not given) | 19% | 9 | -29 | -7% | 8.9µM* | -3
CCOc1cc(CN2CCC(CO)(Cc3cccc(C(F)(F)F)c3)CC2)ccc1OC | u | -4 | -26 | 10µM* | u | -14
O=C(OCC(=O)N1CCCCCC1)c1cccs1 | 6% | 38* | 16 | 20% | 12% | 84*
C#Cc1ccc2c(c1)C(=O)N(C)Cc1c(C(=O)OCCCOC(=O)c3ncn4c3CN(C)C(=O)c3cc(C#C)ccc3-4)ncn1-2 | x | -5 | x | x | x | -10
COc1ccc(C(=O)NC2CC3CCCC(C2)N3Cc2ccccc2)cc1 (stereo not given) | 27% | 3 | 19 | -12% | -2% | 14
CC(=Nc1ccc(C)c(C)c1)C1=C(O)CCC1=O | x | 61* | 16 | 13% | 6% | 140*
COc1ccc(C)cc1S(=O)(=O)N(CC(=O)NCc1ccc(Cl)cc1)Cc1ccccc1 | x | -3 | 1 | 12µM* | x | -15
CC(C)CN(C(=O)CN1CC=C(c2ccccc2)CC1)c1c(N)n(CC(C)C)c(=O)[nH]c1=O | u | -1 | -39 | u | 3.5µM* | -6
COc1cc(-c2noc(-c3cccc(Cl)c3)n2)cc(OC)c1OC | 27% | -1 | -21 | 15µM* | 18% | -9
CCS(=O)(=O)c1ncc(Cl)c(C(=O)N(Cc2ccccc2)c2ccc(OC)cc2)n1 | x | x | -99* | x | x | x
Cc1cc(Cl)ccc1C(=O)C1CCCN(C(=O)c2n[nH]c3c2CCCC3)C1 (stereo not given) | 9% | 3 | -39 | u | 2% | 18
Cc1ccc2c(c1)c1c(c(=O)n(-c3cccc(Cl)c3)c(=O)n1CC(=O)NCCC1=CCCCC1)n2C | x | x | 7 | x | x | x
Cc1nc(NC(=O)/C=C/c2ccccc2)sc1C(=O)Nc1ccccc1 | 48% | -1 | 39 | 25% | -16% | -1
O=C(NC1=NCCS1)C1CCCCC1 | 181% | 10 | 22 | u | 5% | 13
O=C(NCCN1CCOCC1)c1cc2ccccc2o1 | x | -4 | -7 | u | 12% | -3
COc1cc(Cl)c(C)cc1NC(=O)CCn1cnc2onc(-c3ccc(F)cc3)c2c1=O | x | x | -11 | x | x | x
Oc1cccc2ccc(Nc3ccccn3)nc12 | 0.37µM* | 113* | -103* | x | 1.1µM* | +
Cc1ccccc1Cn1c(=N)n(CC(O)c2ccco2)c2ccccc21 (stereo not given) | 9.3µM* | 0 | -6 | u | u | -17
CCCNC(=O)C(Cc1ccccc1)NC(=O)Cc1ccccc1 (stereo not given) | -9% | x | -18 | u | 13% | x
CCOC(=O)c1cn2nc(Oc3cccc(C(F)(F)F)c3)ccc2n1 | 24% | 1 | -13 | 3% | -6% | 32
SMILES | Pf growth 48h | Cycloheximide cs | HCMV inh | Pf growth 96h | HCV inhibitor | Shiga inhibitor
Cc1nccn1Cc1ccc(Cl)nc1 | 10µM* | 5 | -25 | u | 13% | -10
CCN(CC(=O)Nc1ccc(NC(C)=O)cc1)C(=O)c1ccc(COc2ccc(C(C)(C)C)cc2)cc1 | x | x | -62* | x | u | x
Clc1cccc(C2NCc3ccccc3-n3cccc32)c1 (stereo not given) | u | 0 | 14 | 10% | 3% | 13
Cc1cc(C)c2nc(N3CCCN(C(=O)c4ccco4)CC3)c(C#N)cc2c1 | 0% | 6 | 12 | u | u | 15
O=C(Nc1ncccc1O)c1cccc(S(=O)(=O)N2CCCc3ccccc32)c1 | -5% | x | -8 | -49% | 10% | x
COc1ccc(N(CC(=O)NCc2ccc(Cl)cc2)S(=O)(=O)c2ccccc2[N+](=O)[O-])c(OC)c1 | 8.3µM* | -2 | u | 38% | u | -18
O=c1[nH]c2cc(Cl)c(Br)cc2o1 | x | x | -12 | x | 30% | x
COc1ccc(CNS(=O)(=O)c2cc(Br)ccc2Br)c(OC)c1 | x | x | -3 | x | x | x
CCOC(=O)CCCCCC(=O)Nc1ccc2c(c1)C(=O)N([C@@H](C)CO)C[C@H](C)[C@H](CN(C)C(=O)NC(C)C)OCCCC[C@H](C)O2 | x | x | 7 | x | x | x
CCOc1ccccc1N=C1SC(CC(=O)Nc2ccc(OC)cc2OC)C(=O)N1CCC1=CCCCC1 (stereo not given) | u | 4 | -36 | 4.1µM* | u | -6
CN=c1scc(-c2cccs2)n1/N=C/c1ccccc1O | -88% | -13 | -98* | -56% | 13µM* | -19
COc1ccccc1-c1cccc2nccn12 | x | x | -28 | x | x | x
C[C@H]1CCC/C=C/[C@@H]2C[C@H](O)C[C@H]2[C@H](O)/C=C/C(=O)O1 | 2.1µM* | -7 | -98* | 2.9µM* | 0.56µM* | 23
O=C(CN1CCOCC1)N/N=C/C=C/c1ccccc1 | -1% | 25* | 12 | 18% | 23% | 11
O=C(c1ccccc1)N1CCN(C(=O)c2cc3ccccc3oc2=O)CC1 | -6% | -9 | -1 | 3% | 8% | 4
COc1ccc(C(=O)COC(=O)CCN=C2NS(=O)(=O)c3ccccc32)c(OC)c1 | -19% | x | -27 | 11% | 10% | x
CN1C(=O)/C(=C/C=C2/CCCN2C)N(C)C1=S | 38% | 16 | -7 | 1.5µM* | 5% | 9
CCCNC(=O)c1ccc(COc2ccc(CCC)cc2OC)o1 | 16%[0.00184 µM] | 9 | -62* | -11% | u | 17
Cc1ccc(-n2ncc3c(NCc4cccnc4)ncnc32)cc1C | 118% | 45* | 0 | 60% | u | 115*
CCOc1ccccc1CN1CCNC(=O)C1CC(=O)NCCN1CCOC1=O (stereo not given) | 17% | -3 | -3 | 3% | 16% | 10
O=C(NCCc1ccccc1)c1cccc(NC(=O)C2CC2)c1 | x | x | 103 | x | 0.56µM* | x
Cc1nc(N2CCN(S(=O)(=O)c3ccc(Br)cc3)CC2)c2c(C)c(C)sc2n1 | 18% | 2 | -63* | -10% | u | -11
